Data from PubChem BioAssay (NCI).
This is part of a sample that, as a whole, favours compounds with a hit. Of some 83,000 tested, about 20% had one in any assay.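 Cells were grown in 96-well plates and exposed to the test compound at a single concentration for 48 hours; results are reported as percent growth, with values below 10 considered active.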 A number with no mark means an inactive call. Activity calls are given as the source filed them.

Legend:
Experiment in all cases: NCI-60 one-dose screen, 48 h (100 = growth as untreated, 0 = no growth, -100 = all killed)
Conditions in all cases: 10 µM unless noted
RPMI-8226 leukemia = test system: RPMI-8226 leukemia
OVCAR-8 ovarian = test system: OVCAR-8 ovarian
OVCAR-5 ovarian = test system: OVCAR-5 ovarian
OVCAR-4 ovarian = test system: OVCAR-4 ovarian
IGROV1 ovarian = test system: IGROV1 ovarian
OVCAR-3 ovarian = test system: OVCAR-3 ovarian
HS 578T breast = test system: HS 578T breast
NCI/ADR-RES ovarian = test system: NCI/ADR-RES ovarian
SK-OV-3 ovarian = test system: SK-OV-3 ovarian

Row | SMILES | growth (RPMI-8226 leukemia) | growth (OVCAR-8 ovarian) | growth (OVCAR-5 ovarian) | growth (OVCAR-4 ovarian) | growth (IGROV1 ovarian) | growth (OVCAR-3 ovarian) | growth (HS 578T breast) | growth (NCI/ADR-RES ovarian) | growth (SK-OV-3 ovarian) [%]
1 | CC(C)C1=C[C@@]23CC[C@@H]4[C@](C)(CCC[C@@]4(C)C(=O)N4CCCNCC4)[C@H]2C[C@@H]1[C@H]1C(=O)CCC(=O)[C@H]13 | 100% | 96.6% | 97.9% | 98.8% | 99.2% | 115% | 106% | 94.9% | –
2 | N#CCCN=Nc1c(O)[nH]c2ccc(F)cc12 | 109% | 107% | 97.7% | 90.4% | 101% | 103% | 97.9% | 98.7% | –
3 | O=C(Cc1ccc(/C=C/C(=O)c2ncc[nH]2)cc1)Nc1ccccc1 | -0.0972% (active) | – | 78.5% | 68.2% | 63.5% | 17.7% | 80.7% | 31.1% | 75.9
4 | COc1cc2nnc3c4cccnc4[nH]c3c2cc1OC | – | -15.2% (active) | 75% | 29.8% | – | 30.5% | 58.5% | 23.4% | 81.7
5 | COc1ccc(-c2cc(C(=O)N=Nc3c(O)[nH]c4ccc(Br)cc34)no2)cc1 | 107% | 99.8% | 99.8% | – | 100% | 108% | 95.7% | 97.4% | 95.2
6 | Cc1cc(C)c2nc3nc(C)cc(C)c3c(N)c2c1 | -13.5% (active) | 45.3% | 28.7% | 33.6% | – | 26.5% | 24.3% | 30.9% | –
7 | FC(F)(F)c1ccc(-c2cn3nc(-c4c[nH]c5ccc(Br)cc45)sc3n2)cc1 | 107% | 105% | 95.5% | 102% | 73.2% | 107% | 89.1% | 96% | –
8 | C=CC(=O)Nc1cccc(-c2nc(SC)nc(Nc3ccccc3OC)c2C#N)c1 | 29.7% | 34.5% | 42.9% | -26.4% (active) | 69.3% | 23.4% | 16.8% | 29.3% | –
9 | Cc1ccc(NS(=O)(=O)c2ccc(-c3cnc(C4CC4)o3)cc2)cc1C | 12.4% | 28.2% | 37.6% | 43.2% | – | -1.67% (active) | 14.3% | -10.9% (active) | 30.7
10 | C=CCSSc1ncnc2c1ncn2C1OC(CO)C(O)C1O (centres undefined) | -8.17% (active) | 20.1% | 45.3% | 33.8% | – | 29.1% | 47.9% | 28.4% | –
11 | CC(=O)O[C@H]1CC[C@]2(C)[C@H]3CC=C4[C@@H]5CC(C)(C)CC[C@]5(C(=O)NCCNCCN)CC[C@@]4(C)[C@]3(C)CC[C@H]2C1(C)C | -44.4% (active) | – | -87.7% (active) | -25% (active) | -63.9% (active) | -91.4% (active) | 80.6% | -86% (active) | 95.8
12 | C=C(C)C(=O)Nc1ccc(NC(C)C)cc1 | – | 93.5% | 117% | 111% | 120% | 121% | 141% | 112% | 109
13 | CC(C)n1c(/C=C/[C@@H](O)C[C@@H](O)CC(=O)O)c(-c2ccc(F)cc2)c2ccccc21 | 53.2% | 40.2% | 85.8% | 90.4% | – | 84.8% | 55.1% | 22.1% | 72.6
14 | COc1cccc(-c2nc3sccn3c2-c2ccnc(NCCNS(=O)(=O)c3ccc(F)cc3)c2)c1 | -14.1% (active) | 20.1% | 49.3% | – | 28.6% | 42% | 52.4% | 10.7% | 43.7
15 | O=C(COc1ccc(/C=C2\CSc3ccccc3C2=O)cc1)Nc1nccs1 | -11% (active) | 79.4% | 92.6% | 104% | -51.8% (active) | 87.5% | 135% | 80.1% | –
16 | Nc1nc2ncc(CCNc3ccc(C(=O)O)cc3)nc2c(=O)[nH]1 | 99.4% | 108% | 103% | 127% | 113% | 128% | 117% | 115% | –
17 | Cc1nc2c3c(-c4ccccc4)c(-c4ccccc4)oc3ncn2n1 | 92.7% | 97.3% | 95.4% | 83% | – | 111% | 95.8% | 94.1% | –
18 | NC(N)=N/N=C(/c1ccccc1)c1ccc(F)cc1 | – | -65.7% (active) | 4.37% (active) | – | – | -48.8% (active) | -13.4% (active) | -37.3% (active) | 17.6
19 | O=S(=O)(Nc1ccc(OC(F)F)cc1)c1ccc(-c2cnc(C3CC3)o2)cc1 | 52.8% | 78.4% | 97.5% | – | 64.8% | 71.5% | 75.5% | 41.5% | 83.4
20 | N#C/C(=C\c1ccc(-c2ccc(Cl)c(Cl)c2)o1)c1nc(-c2ccco2)cs1 | 63.6% | – | 55.7% | 37.6% | 40.5% | 81.1% | 97.4% | 101% | 85.1
21 | COc1cc(C=Nc2oc(-c3ccccc3)c(-c3ccccc3)c2C#N)cc(CN2CCCCC2)c1O | 100% | – | 97% | 91.6% | 99.6% | 110% | 95.9% | 95.7% | 116
22 | Cn1c(=O)c2c(nc3n(-c4ccc(Cl)cc4Cl)c(Sc4nc(-c5ccccc5)c(C#N)c(=O)[nH]4)cn23)n(C)c1=O | 59.3% | 34.2% | 29.3% | – | – | -15.5% (active) | 11.5% | 43.9% | 39.7
